Inconclusive results are not listed. Where a call stands in place of a potency, no number is given. The source made the active and inactive calls. The call rests on the fitted dose curve; in most records, active means well fitted inhibition curve with a large enough effect; inconclusive means small, poorly fitted or top-dose-only effect, or effect the other way; inactive means no such curve, though single readings can be large or run the other way.
Experiment: High Content Imaging Cell-Based qHTS for Inhibitors of the mTORC1 Signaling Pathway in MEF Cells (AID 2667)
Settings: series mostly up to 38.3 µM
Source text: NIH Molecular Libraries Probe Production Centers Network [MLPCN]
NIH Chemical Genomics Center [NCGC]
Assay Submitter (PI): Blenis, John; Hoffman, Greg; Harvard University
NCGC Assay Overview: The mammalian target of rapamycin (mTOR) is an intracellular serine/threonine kinase Aberrant regulation of mTOR signaling plays a causative role in a number of human diseases, including cancer, benign tumors such as lymphangioleiomyomatosis (LAM) and Tuberous Sclerosis Complex (TSC), and metabolic diseases such as diabetes and obesity. This project aims to identify inhibitors of ribosomal protein S6 (rpS6) phosphorylation. The phosphorylation of rpS6 is a key event downstream of mTOR activation. The assay uses a phospho-specific antibody of phospho-rpS6 to detect inhibitors of mTOR activation. Mutations in the Tsc1 and Tsc2 genes are the underlying genetic lesions responsible for TSC, causing constitutive activation of the mTORC1 pathway and leading to profound effects on cell metabolism. Aberrant metabolism in cancer has recently received significant attention as a target to develop therapeutic agents in the treatment of cancer.1 As Tsc2-/- cells have lost the ability to respond to energy and growth factor deprivation, these cells are unable to properly down regulate cellular biosynthetic processes in response to metabolic stress, and are thus extremely sensitive to glucose deprivation-induced death.2 A central goal of this project is to explore the unique cell survival and metabolic properties of cells with Tsc1 or Tsc2 by screening for compounds that selectively target the Tsc2-/- MEFs by screening both Tsc2-/- and WT MEF cell lines. We hope to better understand these aspects of TSC physiology in order to exploit them for therapeutic benefit.
NCGC IN Cell Assay Protocol:
For quantitative high throughput analysis of mTORC1 signaling, we developed a cell-based assay for immuno-fluorescence based detection of rpS6 phosphorylation on the Acumen Explorer that will be used a platform for the primary small molecule screen. Mouse embryonic fibroblasts (MEFs) are cultured in 1536-well plates using DMEM + 10% FBS. Twenty-four hrs after plating, test compounds (solubilized in DMSO) are delivered and incubated with the cells for 24 hrs at 37 degree Celsius. Following the incubation, media with compound is aspirated and the cells are fixed in 4% paraformaldehyde (PFA) containing PBS + 0.2% TX-100. Next, PFA is aspirated, cells are washed two times with PBS plus 0.2% TX-100 and the cells are blocked for 1 hr at room temperature (blocking buffer: LiCOR Blocking Buffer plus 0.2% TX-100). This is followed by aspiration and staining with Alexa-488 conjugated-phospho-rpS6 Ser235/236 antibody for 2 hours at room temperature (Cell Signaling Technology # 4803, 1:50 dilution in blocking buffer). Cells are washed two times with PBS plus 0.2% TX-100, and stained with 10 uM propidium iodide (PI) for 20-25 minutes for cell number measurement (1:500 dilution of Hoescht staining is also added for IN Cell imaging). Active wells which are selected (based on Acumen results) are imaged on the IN Cell 1000 (GE Healthcare) using the D360/40X and HQ480/40X excitation filters for the Hoechst and Alexa-488 cytoplasmic stains, respectively. The fluorescence emission filters used were HQ460/40M and HQ535/50M for the Hoechst and Alexa-488 cytoplasmic stains, respectively. The normalized phospho-S6 staining is calculated as the ratio of […] for the single concentration rapamycin control ([…] nM) and DMSO columns. […] Inhibition of the pathway is defined based on the normalized phospho-S6 intensity in rapamycin treated cells. Each treatment is reported as the % positive cells in the well, where thresholds are defined by selecting wells with the highest and lowest signal and differentiating between the % non-active and % active populations. […]
Potency means the concentration at half of the fitted maximal effect.

SMILES	Potency
O=C1OC(=O)C2C3CCC(O3)C12 (stereo not given)	inactive
Nc1ncnc2c1nc(Br)n2C1OC2COP(=O)(O)O[C@@H]2C1O (stereo not given in full)	inactive
O=c1ccn([C@@H]2O[C@H](COP(=O)(O)OP(=O)(O)O)[C@@H](O)[C@H]2O)c(=O)[nH]1	inactive
Cc1cccc(C)c1OCC(N)C(C)C (stereo not given)	inactive
COC(=O)C(N)Cc1ccc(Cl)cc1 (stereo not given)	inactive
CN(C)S(=O)(=O)c1ccc2c(c1)/C(=C/c1cc3c([nH]1)CCCC3)C(=O)N2	inactive
CC(=O)NNC(=O)N1Cc2ccccc2Oc2ccc(Cl)cc21	inactive
CN(C)CCCc1cc(C(=O)Nc2ccc(-c3ccncc3)cc2)ccc1O	inactive
Nc1ccc(-c2ccc3ccccc3n2)cc1	inactive
Clc1nccc2c1ccc1ccccc12	inactive
Cn1ccnc1	inactive
NC(=O)c1cc[n+](CC2=C(C(=O)O)N3C(=O)[C@@H](NC(=O)[C@@H](c4ccccc4)S(=O)(=O)[O-])[C@H]3SC2)cc1	inactive
[N-]=[N+]=Nc1ccc(C(=O)CSC[C@H](NC(=O)CC[C@H](N)C(=O)O)C(=O)NCC(=O)O)cc1	inactive
CCCCCCC(=O)OC1CC(C)(C)NC(C)(C)C1	inactive
CCCn1c(=O)c2c(ncn2C)n(CCC)c1=O	inactive
O=C(O)CCC(=O)N1CCCC1C(=O)O (stereo not given)	inactive
OCC1NCC(O)C(O)C1O (stereo not given)	inactive
NC(C(=O)N[C@@H]1C(=O)N2C(C(=O)O)=C(Cl)CS[C@H]12)c1ccccc1 (stereo not given in full)	inactive
Cc1cc2c(cc1Cl)N(C(=O)Nc1ccnc3ccccc13)CC2	inactive
CC1CCN=C(N)S1 (stereo not given)	inactive

SMILES	Potency
O=[N+]([O-])c1cccc2c(Br)[nH]nc12	inactive
NCCCCN	inactive
CN(C)C(=O)/N=N/C(=O)N(C)C	inactive
O=C(c1ccc2c(c1)OCCO2)N1CCCCC1	inactive
O=c1[nH]c2ccccc2c2ccccc12	inactive
C[C@@]1(C2CCCC2)Cc2cc(OCC(=O)O)c(Cl)c(Cl)c2C1=O	inactive
O=C(O)C1CCNCC1	inactive
N=C(N)c1ccccc1	inactive
COc1cc(C(O)CO)ccc1O (stereo not given)	inactive
O=C(O)C1=CCNCC1	inactive
NOCC(=O)O	inactive
Cc1nc(N=Nc2cc(S(=O)(=O)O)c3cc([N+](=O)[O-])cc(S(=O)(=O)O)c3c2)c(COP(=O)(O)O)c(C=O)c1O	inactive
CC(=O)[C@H]1CCC2C3CC=C4C[C@@H](OS(=O)(=O)O)CC[C@]4(C)C3CC[C@@]21C (stereo not given in full)	inactive
CNc1cc(NS(=O)(=O)c2ccc(N)cc2)nc(NC)n1	inactive
C[C@H](NC(=O)/C(C#N)=C/c1ccc(O)c(O)c1)c1ccccc1	inactive
COc1ccc2c(c1)c(CC(=O)O)c(C)n2Cc1ccc(Cl)cc1	inactive
CCCn1c(=O)c2[nH]c(C3CCCC3)nc2n(CCC)c1=O	inactive
COC(=O)C(C)(N)Cc1ccc(O)cc1 (stereo not given)	inactive
c1ccc(C(NCCNC(c2ccccc2)c2ccccc2)c2ccccc2)cc1	13.1 µM (active)
COc1cc(CC(=O)O)ccc1O	inactive

— PubChem BioAssay (NCATS)
